# Screening results as filed in PubChem.
# A selection: hits, their analogues and other compounds. The true share with any hit is near 0.43%.
# GLA inh pH 4.5 = alpha-galactosidase A (human) inhibition, pH 4.5 | purified enzyme, 4-MU-alpha-Gal fluorescence, pH 4.5 | activity change, negative = inhibition, % at 105 µM | 230,000 tested, under 10 active;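 note: 0% = full activity with enzyme and -100% = basal without enzyme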
# Target sequence (P06280 whole entry, looked up): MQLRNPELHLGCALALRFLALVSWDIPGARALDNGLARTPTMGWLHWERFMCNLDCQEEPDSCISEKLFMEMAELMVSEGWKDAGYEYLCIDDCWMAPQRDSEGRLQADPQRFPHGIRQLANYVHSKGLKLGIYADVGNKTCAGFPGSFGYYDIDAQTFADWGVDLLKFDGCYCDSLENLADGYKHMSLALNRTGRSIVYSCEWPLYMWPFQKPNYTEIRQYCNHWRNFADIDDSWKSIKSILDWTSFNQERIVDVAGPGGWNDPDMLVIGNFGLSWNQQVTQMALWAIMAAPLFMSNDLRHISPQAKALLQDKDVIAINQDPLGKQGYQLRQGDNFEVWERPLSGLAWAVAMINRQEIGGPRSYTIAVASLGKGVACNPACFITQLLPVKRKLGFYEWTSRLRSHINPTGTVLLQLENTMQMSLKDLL
# aGal spleen mod = inhibitors or activators of human alpha-galactosidase in spleen homogenate; hit rate 0.008% among 240,000; human spleen homogenate, 4MU-alpha-Gal fluorescence, 40 min; AID 2107; Potency, µM (highest dose often 80 µM), inactives show at the highest dose activity change, negative = inhibition, usual class: inhibitors;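 note: potency is the fitted concentration of half-maximal effect; 0% = enzyme with vehicle and -100% = no enzyme basal signal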
#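 Spleen homogenate 1 ug + cpd (titration) + 4-MU-alpha-D-galactopyranoside 1 mM; 37C 40 min; 50 mM citrate/phosphate pH 5.0, 0.01% Tween-20; stop pH 10; fluorescence 365/440; AC50 via Hill.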
# GAA inhib = blocks human lysosomal alpha-glucosidase | purified human GAA, 4-MU-alpha-glucoside fluorescence | AID 1466 | hit rate 0.005% among 200,000 | Potency, µM (top dose mostly 76.9 µM), for the others: at the highest dose activity change, negative = inhibition, most hits filed as inhibitors | P10253;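 note: potency is the fitted concentration of half-maximal effect; plate controls were uninhibited enzyme wells for no effect and no-enzyme background for full effect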
#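 Compounds are titrated up to 77 uM against 4 nM human enzyme. Substrate 4-methylumbelliferyl-alpha-D-pyranoside (400 uM) reacts 20 min at room temperature in pH 5.0 buffer; liberated 4-methylumbelliferone is read at 440 nm.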
# GAA spleen mod = inhibits or activates alpha-glucosidase in human spleen homogenate | human spleen homogenate, 4-MU-alpha-glucoside fluorescence | hit rate 0.006% among 240,000 | AID 2112 | P10253 | Potency, µM (titrated, usually from 79.9 µM), inactives show at the top dose activity change, negative = inhibition, usual class: inhibitors;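 note: potency is the fitted concentration of half-maximal effect; 0% = enzyme with vehicle and -100% = no enzyme basal signal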
#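 Human spleen homogenate (1 ug) with 4-methylumbelliferyl-alpha-D-glucopyranoside (1 mM final) in 50 mM citrate/phosphate pH 5.0, 0.01% Tween-20; 40 min at 37 C. Stopped at pH 10; 4-MU fluorescence Ex 365/Em 440 nm; AC50 by Hill fit.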
# GAA glycogen mod = alters human alpha-glucosidase cleavage of glycogen; recombinant GAA, glycogen substrate, Amplex Red glucose oxidase fluorescence; Potency, µM (highest dose often 76.4 µM), without a hit: at the highest dose activity change, negative = inhibition, hits mostly inhibitors; hit rate 0.38% among 300,000;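 note: potency is the fitted concentration of half-maximal effect; 0% = full enzyme reaction and -100% = no-enzyme basal signal; the screen sought inhibitors and activators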
#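 Natural-substrate format: glycogen cleavage by 4 nM human enzyme, glucose read by Amplex Red coupling (Ex 573, Em 610 nm). Normalized to enzyme and no-enzyme controls.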
# N370S GC = inhibitors or activators of N370S glucocerebrosidase for Gaucher disease; Potency, µM (series often up to 59.4 µM), without a hit: at the top dose activity change, negative = inhibition, usual class: inhibitors; N370S GC spleen homogenate, 4MU-glucoside fluorescence; hit rate 0.092% among 330,000; P04062;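 note: potency is the fitted concentration of half-maximal effect; 0% = full enzyme activity and -100% = no enzyme basal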
# * = called active by the depositor; ? = inconclusive; · = not tested or not shown; [ ] = another dose, or the depositor's remark. Calls come from the whole dose curve; as a rule, active = well fitted curve in the direction sought with a large enough effect; inconclusive = small, poorly fitted or top-dose-only effect, or another doubt; inactive = no such curve, though single readings can be large; an effect the other way counts as inactive or inconclusive.
SMILES,GLA inh pH 4.5,aGal spleen mod,GAA inhib,GAA spleen mod,GAA glycogen mod,N370S GC
CCc1ccc(NC(=S)Nc2cc(OC)c(NC(=O)C(C)C)cc2OC)cc1,-2,8%,2%,2%,12µM*,3%
Cc1cccc(CNc2ccnc(-c3ccccc3C(F)(F)F)n2)c1,·,4%,·,-12%,·,14µM*
Oc1ccc(Br)cc1/C=N/Nc1ncc(-c2ccccc2)cn1,-1,3%,2%,1%,5%,-1%
NC(=S)N/N=C/c1c(O)ccc2ccccc12,-17,?,·,18%,?,-4%
COc1cc(/C=C/c2cc(C(=O)O)c3ccccc3n2)cc(OC)c1O,0,-12%,-5%,-14%,14µM*,-4%
Cc1ccn2c(Nc3ccccc3C)c(-c3ccccn3)nc2c1,0,0%,0%,-5%,4µM*,-16%
Cn1cc(CN(CCCN2CCOCC2)C(=S)Nc2cccc(Cl)c2)c2ccccc21,-2,3%,1%,-2%,-20%,10µM*
CC(C)=CCC/C(C)=C/CO/N=C1/C[C@@H](O)[C@@H](O)[C@@H]2[C@@H]3C(=O)N(c4cccc(Oc5ccccc5)c4)C(=O)[C@H]3CC[C@@H]12,·,0%[17.5 µM],·,5%[17.4 µM],·,4%[12.8 µM]
N#Cc1c(Cl)cccc1N1CCCC1,-9,6%,6%,8%,-11%,22%
FB(F)F,·,6%,·,-5%,·,-2%
C/C(=C\C(=O)c1ccccc1)Nc1ccc2c(c1)OCO2,8,-1%,4%,4%,16µM*,-10%
COc1cc(C2Sc3ccccc3NC3=C2C(=O)OC3)cc(OC)c1OC (centres undefined),-8,1%,-8%,1%,5%,-27%
CCOc1ccc(NC(=O)CN(c2ccc(OCC)cc2)S(=O)(=O)c2c(C)[nH]c(=O)[nH]c2=O)cc1,1,-4%,-2%,-2%,-10%,6.3µM*
COc1ccc(OCCn2cc(/C(N)=N/O)c3ccccc32)cc1,1,9%,?,-5%,12µM*,-15%
CN1CCN(S(=O)(=O)c2cccc(C(=O)Nc3sc4c(c3-c3nc5ccccc5[nH]3)CCCC4)c2)CC1,-1,-12%,-2%,-11%,-3%,11µM*
Cc1ccccc1CN1C(=O)/C(=C\c2ccc(C(=O)NCCN3CCOCC3)cc2)Sc2ccccc21,·,·,·,·,0%[76.3 µM],?
COc1ccc(N(CC(=O)Nc2cccc(C)c2C)S(=O)(=O)c2c(C)[nH]c(=O)[nH]c2=O)cc1,1,10%,·,1%,4%,2%
Cc1ccc(-c2cc(NC(=O)c3ccccc3Cl)on2)cc1,·,·,·,·,17%[76.3 µM],·
N=C1C=CC(=C(c2ccc(N)cc2)c2ccc(N)cc2)C=C1,·,4%,·,8%,·,3.5µM*
O=C(Nc1cccc(Cl)c1)OCC#CCCl,·,14%,·,-1%,·,1%
CC(C)c1ccc(Nc2c(-c3ccccn3)nc3ccccn23)cc1,·,·,·,·,5.6µM*,·
Cc1c(N=Cc2ccccn2)c(=O)n(-c2ccccc2)n1C,3,-4%,-6%,-12%,13µM*,5%
COc1ccc(C(=O)N/N=C/c2c(CO)cnc(C)c2O)cc1,-4,30%,-12%,0%,1%,-10%
C=CCn1c(SCC(=O)c2ccc(O)c(O)c2)nnc1-c1cccnc1,-9,-3%,·,6%,?,-15%
Oc1ccc(O)c(Cc2nc3ccccc3s2)c1,-11,3%,-18%,-3%,5.6µM*,6%
Cc1ccc(O)c(Sc2cc(C)ccc2O)c1,-4,0%,-10%,-4%,28µM*,0%
CCOC(=O)C1CCN(S(=O)(=O)c2ccc3c(c2)CC(=O)N3)CC1,·,·,·,·,14µM*,-5%
Cn1c(=O)c2c(-c3ccc(Br)cc3)n(CCc3ccccc3)cc2n(C)c1=O,·,·,·,·,-12%[76.3 µM],·
COc1ccc(S(=O)(=O)Nc2cc(C)c(O)cc2C(C)C)cc1,-3,-3%,-1%,-4%,?,3%
CC(C)(C)n1nnnc1C(c1ccncc1)N1CCN(c2ccc(O)cc2)CC1 (centres undefined),-2,6%,-1%,4%,18µM*,-12%
